# Most compounds without a hit are left out; they make up all but 11% or so of the library.
# G9a inh: blocks human histone lysine methyltransferase G9a; Q96KQ7; G9a H3K9 monomethylation, AlphaScreen, 2 h; Potency, µM (series often up to 102 µM), inactives show at the top dose activity, negative = inhibition, most hits filed as inhibitors; 350,000 compounds, 8.8% hits; note: % is set by controls: 0 for no effect and ±100 for the full control effect; nearly all actives have a fitted effect of over 75% in size
#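 Using a bead-based AlphaScreen, monomethylated H3K9 product from 2 h room-temperature reactions (G9a 20 nM, peptide 500 nM, SAM 20 uM) was detected with 0.5 ug/mL rabbit anti-H3K9me1 antibody.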
# BAZ2B inh: blocks human BAZ2B | AlphaScreen BAZ2B-H3K14Ac peptide displacement | 360,000 compounds, 4.4% hits | Potency, µM (highest dose often 114 µM), for inactives: top-dose activity change, negative = inhibition, actives largely listed as inhibitors | Q9UIF8; note: % is set by controls: 0 for no effect and ±100 for the full control effect; nearly all actives have a fitted effect of over 60% in size
#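 AlphaScreen displacement: compounds (up to 110uM) incubated 30 min at room temperature with a preformed 50 nM BAZ2B/50 nM biotinylated H3K14Ac peptide complex in PBS pH 7.4 with Tween-20. Donor and acceptor beads at 10 ug/mL final added, 20 min light-protected before reading.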
# JMJD2A Tudor: blocks the human JMJD2A Tudor domain; O75164; AlphaScreen JMJD2A-Tudor / H3K4me3 peptide binding; Potency, µM (highest dose often 114 µM), inactives show at the top dose activity change, negative = inhibition, hits mostly inhibitors; 390,000 compounds, 4.4% hits; AID 504339; note: % is set by controls: 0 for no effect and ±100 for the full control effect; nearly all actives have a fitted effect of over 50% in size
# Target sequence (O75164 whole entry, looked up, the tested form may be a part): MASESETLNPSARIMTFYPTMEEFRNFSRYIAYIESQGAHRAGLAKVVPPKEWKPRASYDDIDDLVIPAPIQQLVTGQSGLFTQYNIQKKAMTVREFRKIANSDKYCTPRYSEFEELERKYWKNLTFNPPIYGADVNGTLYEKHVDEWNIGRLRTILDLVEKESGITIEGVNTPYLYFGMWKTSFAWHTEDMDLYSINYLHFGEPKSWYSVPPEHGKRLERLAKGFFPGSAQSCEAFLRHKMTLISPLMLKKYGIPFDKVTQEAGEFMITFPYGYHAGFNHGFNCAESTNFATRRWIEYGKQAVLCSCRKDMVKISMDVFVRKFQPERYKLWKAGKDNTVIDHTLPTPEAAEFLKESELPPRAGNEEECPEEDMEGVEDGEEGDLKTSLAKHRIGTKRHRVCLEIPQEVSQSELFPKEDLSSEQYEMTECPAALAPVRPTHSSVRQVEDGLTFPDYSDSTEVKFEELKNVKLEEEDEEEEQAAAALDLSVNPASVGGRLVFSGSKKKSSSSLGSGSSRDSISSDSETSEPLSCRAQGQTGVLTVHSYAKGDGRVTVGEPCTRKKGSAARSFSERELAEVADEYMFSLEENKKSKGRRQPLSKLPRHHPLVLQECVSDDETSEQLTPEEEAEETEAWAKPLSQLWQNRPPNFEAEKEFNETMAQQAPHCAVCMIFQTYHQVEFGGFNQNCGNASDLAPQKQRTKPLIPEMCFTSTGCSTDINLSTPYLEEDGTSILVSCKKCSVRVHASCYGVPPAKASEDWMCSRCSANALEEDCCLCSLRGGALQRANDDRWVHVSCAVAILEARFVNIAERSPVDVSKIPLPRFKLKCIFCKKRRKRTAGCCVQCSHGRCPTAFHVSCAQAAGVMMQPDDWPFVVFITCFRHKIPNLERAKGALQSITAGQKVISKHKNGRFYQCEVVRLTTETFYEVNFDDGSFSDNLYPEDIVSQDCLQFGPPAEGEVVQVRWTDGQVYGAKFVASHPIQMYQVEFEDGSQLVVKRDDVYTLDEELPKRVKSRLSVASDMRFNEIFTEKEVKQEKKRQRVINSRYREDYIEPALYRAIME
# L3MBTL1 block: blocks human L3MBTL1. Q9Y468. AlphaScreen L3MBTL1–H3K9me1 peptide binding. Potency, µM (doses to about 57.1 µM), for inactives: top-dose activity, negative = inhibition, most hits filed as inhibitors. 230,000 compounds, 0.66% hits. AID 485360; note: % is set by controls: 0 for no effect and ±100 for the full control effect; nearly all actives have a fitted effect of over 60% in size
#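 Displacement of a biotinylated histone H3(1-15) peptide monomethylated at Lys9 (75 nM) from L3MBTL1 (50 nM) was measured by AlphaScreen after a 30 min room-temperature compound incubation; cefsulodin titration served as intraplate control.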
# HP1b binding inh: inhibitors of HP1-beta chromodomain binding to methylated histone tails. P83916. AlphaScreen HP1-beta / biotin-H3K9me3 peptide binding. Potency, µM (series often up to 114 µM), inactives show top-dose activity change, negative = inhibition, usual class: inhibitors. 390,000 compounds, 0.56% hits. AID 540317; note: nearly all actives have a fitted effect of over 70% in size
#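 HP1-beta protein (50 nM final) preincubated 30 min at room temperature with biotinylated H3(1-18)K9me3 peptide (50 nM) in PBS pH 7.4, 0.01% Tween-20, then compound added for 30 min. AlphaScreen streptavidin donor/nickel chelate acceptor beads (10 ug/mL final), 30 min dark, luminescence read.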
# Starred values were filed as active, the others as inactive; ? = inconclusive; . = not tested or not shown; [ ] = remark or other dose. Calls come from the whole dose curve; as a rule, active = well fitted inhibition curve with a large enough effect; inconclusive = small, poorly fitted or top-dose-only effect; inactive = no such curve, though single readings can be large or run the other way. Potency is the fitted concentration of half-maximal effect.
SMILES,G9a inh,BAZ2B inh,JMJD2A Tudor,L3MBTL1 block,HP1b binding inh
Cc1cccc(CN2C(=O)/C(=C\c3ccc(C(=O)NCCN4CCOCC4)cc3)Sc3ccccc32)c1,.,?,?,.,8.8%
CCCc1cc(=O)n2[nH]c(NCc3ccccc3OC)nc2n1,?,-9.1%,-1.7%,.,15.4%
NC(=O)CC(NSc1ccccc1[N+](=O)[O-])C(=O)O (stereo unspecified),?,?,35.5µM*,7.6%,-8.3%
O=C(C1CC1)N1CCc2cc(Br)cc(S(=O)(=O)NCc3ccccn3)c21,-47.4%[12.7 µM],8.3%,2.82µM*,.,22.9%
Cc1ccccc1NC(=S)N(CCCN1CCOCC1)Cc1ccccn1,-10.1%[59 µM],-2.9%,3.55µM*,-3.1%,-6.4%
CC1CCN(Cc2c(C(=O)O)nnn2-c2nonc2N)CC1,50.1µM*,?,-16.1%,7.4%,29.9%
Cc1ccc(S(=O)(=O)c2nc(N3CCOCC3)sc2Cl)cc1,6.31µM*,-15.0%,-1.5%,-0.4%,55.0%
COc1ccc(Oc2c(O)c3ccccc3n(C)c2=O)cc1,44.7µM*,-1.7%,-9.7%,2.6%,8.5%
Cc1nn(Cc2ccc(Cl)cc2)c(C)c1NC(=O)c1cc(-c2ccco2)on1,?,-7.5%,-24.3%,-1.9%,22.6%
Fc1ccc(-c2csc(Nc3ccccn3)n2)cc1,79.4µM*,-38.8%,-27.2%,-1.0%,28.7%
COCCCN(C(=S)Nc1cc(Cl)cc(Cl)c1)C(C)c1ccccn1 (stereo unspecified),?,3.9%,36.1%,.,36.1%
Cc1nc(-c2ccc(C)c(S(=O)(=O)N3CCC(C(=O)NCc4ccc(F)cc4)CC3)c2)no1,23.2%[59 µM],0.8%,-19.3%,.,32.0%
COc1ccccc1/C=C/C=N/n1c(-c2ccc(F)cc2)n[nH]c1=S,3.98µM*,-16.2%,-23.0%,-14.8%,-1.1%
COc1ccc2nc(C)c(C(=O)OCCN(C)C)cc2c1,50.1µM*,4.9%,.,-1.7%,.
CC(=O)c1ccc(NC(=O)CSc2nc(C3CCCC3)nc3c2c(=O)n(C)c(=O)n3C)cc1,-2.8%[59 µM],3.8%,2.3%,.,21.8%[57 µM]
Cc1ccc(C)c(NC(=O)C(Sc2cccc[n+]2[O-])c2ccccc2)c1 (stereo unspecified),44.7µM*,-1.3%,-17.3%,-25.8%,22.1%
Cc1cccc(C(=O)NC2C(=O)NNC2c2ccc(Cl)cc2)c1 (stereo unspecified),15.8µM*,.,-28.5%,.,11.0%
O=C(CC1OC(=O)c2ccccc21)Nc1cc(S(=O)(=O)N2CCOCC2)ccc1OCC(F)(F)F (stereo unspecified),12.6µM*,-0.9%,-10.1%,-11.5%,17.6%
Cc1cccc(NC(=O)CSCC(=O)N(CCC(C)C)c2c(N)n(Cc3ccccc3)c(=O)[nH]c2=O)c1,39.8µM*,-15.3%,-5.1%,5.8%,16.7%
Cc1c(Cl)cn2c(=O)cc(CN3CCN(c4ccc(F)cc4)CC3)nc2c1Cl,50.1µM*,?,.,.,.
COc1cc(CN(C(=O)Nc2cccc(Cl)c2)c2ccccn2)cc(OC)c1OC,2.0%[59 µM],-1.6%,-16.9%,.,5.3%
COC(=O)c1ccccc1NC(=O)C1CCCN(C(=O)c2cnn(-c3ccc(F)cc3)c2-n2cccc2)C1 (stereo unspecified),?,?,?,.,-15.1%
CCOC(=O)N1CCN(CC(=O)NC(=O)Nc2ccc3c(c2)OCCO3)CC1,50.1µM*,0.9%,-9.7%,12.4%,44.9%
Cc1ccc(OCC(=O)c2ccc(Cl)s2)c([N+](=O)[O-])n1,50.1µM*,50.1µM*,56.2µM*,-29.9%,-13.3%
COc1cccc(OC)c1OCCCOc1cccc2cccnc12,14.8%,-18.7%,-14.5%,-3.4%,24.0%
SMILES,G9a inh,BAZ2B inh,JMJD2A Tudor,L3MBTL1 block,HP1b binding inh
CCC(=O)Nc1cc(-c2cccc(C)c2)nn1-c1ccccc1,18.0%[59 µM],10.8%,-4.9%,.,15.0%[57 µM]
CC(C)C(NC(=O)c1c(F)cccc1F)C(=O)N1CCN(c2ncccn2)CC1 (stereo unspecified),.,.,0.6%,4.7%,37.6%
CCCNc1c(NC(=O)c2cccs2)c(=O)oc2ccccc12,.,-19.0%,-2.7%,.,37.0%
O=C(CSc1ncnc2sc3c(c12)CCCCC3)NCc1ccco1,?,?,-16.0%,.,28.8%
O=C(CCN1C(=O)/C(=C/c2ccccc2Cl)SC1=S)Nc1ccccn1,7.94µM*,?,5.4%,.,36.9%
COC(=O)c1ccc2nc(C)cc(Nc3cccc(Cl)c3C)c2c1,?,1.7%,-9.7%,.,44.3%
CCn1cc([N+](=O)[O-])c(C(=O)N2N=C(c3ccc(Cl)c(Cl)c3)CC2c2ccccc2O)n1 (stereo unspecified),?,?,?,-0.2%,-8.1%
Oc1ccccc1CNc1ccc2c(c1)OCCO2,?,?,-34.7%,-27.5%,3.8%
COc1cccc(-n2c(CN3CCN(c4cccc(C)c4)C(C)C3)nc3ccc([N+](=O)[O-])cc3c2=O)c1 (stereo unspecified),8.7%[59 µM],-37.6%,?,-3.0%,-12.8%
COC(=O)c1cccc(C(=O)N2CCCC(Nc3ccc(C)c(C)c3)C2)c1 (stereo unspecified),50.1µM*,?,-31.6%,.,8.6%
CN1N=C(C(=O)Nc2ccc3c(c2)CCC3)CCC1=O,-2.6%,-12.9%,-6.4%,3.7%,41.8%
COc1cc(OC)c(Nc2cc(C)nc3ncnn23)cc1Cl,11.2µM*,-2.7%,-17.5%,.,17.4%
Oc1c(Br)cc(/C=N/n2c(-c3ccccc3)n[nH]c2=S)cc1Br,1.26µM*,?,3.16µM*,2.3%,4.7%
COc1ccc(-n2c(C)cc(C(=O)COC(=O)Cn3cnc4ccccc43)c2C)cc1,15.8µM*,?,?,-10.3%,-15.8%
CC(C)Cn1c(C23CC4CC(CC(C4)C2)C3)n[nH]c1=S,3.16µM*,?,56.2µM*,-4.4%,23.4%
COc1cccc(C2C(C(=O)c3cccs3)=C(O)C(=O)N2c2cc(C)on2)c1 (stereo unspecified),?,?,-4.1%,4.2%,30.3%
Cc1ccc(NC(=O)Cn2c(CCC(=O)O)ccc2-c2cccs2)cc1Cl,44.7µM*,?,?,.,14.2%
CC(C)N1CCc2c(sc(NC(=O)c3ccc4ccccc4c3)c2C(N)=O)C1,22.2%,-12.8%,21.6%,.,46.6%
COc1ccc(Br)c2c1-c1nc(NC(=O)c3ccc(F)cc3)sc1C2,-21.9%[59 µM],70.8µM*,-25.5%,.,33.8%
COc1ccccc1/C=C1\SC(=S)N(CCC(=O)NNC(=O)c2ccccc2OC)C1=O,2.4%,3.0%,-17.4%[57.1 µM],.,-9.2%
Cc1ccc(COc2ccc(-c3cc(C(F)(F)F)n4nc(C)cc4n3)cc2)cc1,-19.0%[59 µM],-20.3%,1.9%,.,36.6%
Clc1cccc2c1CCN(Cc1nc(-c3cnccn3)no1)C2,39.8µM*,-18.7%,0.0%,-3.4%,17.9%
Cc1ccc(C(=O)N[C@@H](Cc2ccccc2)C(=O)N2CCC3(CC2)NCCc2[nH]cnc23)cc1C,79.4µM*,-30.2%,24.1%,.,41.2%
COC(Cc1n[nH]c(=S)n1-c1ccccc1)OC,-15.4%[59 µM],-4.5%,17.8µM*,7.7%,26.2%
CCOC(=O)c1ccc(NC(=O)c2cc3c(s2)CCC3)cc1,8.0%[12.7 µM],-0.2%,5.5%,.,31.0%
SMILES,G9a inh,BAZ2B inh,JMJD2A Tudor,L3MBTL1 block,HP1b binding inh
Cn1cc(CN(CCCN2CCOCC2)C(=S)Nc2cccc(Cl)c2)c2ccccc21,79.4µM*,?,?,4.3%,-23.6%
O=C(Nc1ccc(N2CCOCC2)cc1)c1ccc(Cl)nc1,50.1µM*,?,?,.,-18.4%
COc1ccc(NC(=O)CN2CCCCCC2)cc1OC,21.1%,5.0%,-9.2%,.,-5.1%
CC(=O)NC(CC(=O)Nc1ccc(S(=O)(=O)N2CCCC2)cc1)c1ccccc1 (stereo unspecified),28.2µM*,.,-13.0%[57.1 µM],0.2%,41.9%
COC(=O)c1ccccc1NC(=O)c1cc(-c2ccco2)on1,39.8µM*,-13.7%,-18.6%,.,6.5%
CC(C)c1ccc(NC(=O)c2cccn2-c2nnc(N3CCCCC3)s2)cc1,-40.9%[59 µM],?,-28.2%,.,-14.4%

# High-throughput results (PubChem)
